Active and inactive are the calls of the source.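 Rule for the calls, unless noted: active = visually confirmed hit in the image check and inhibition above 20%; inconclusive = visually confirmed hit but inhibition not above 20%; inactive = no visual hit in the image check.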
How the values were obtained:
[1] = inhibitors of TNFa-induced NFkB p65 translocation, primary screen, imaging, HUVEC, MLSMR starter and 10KST1 sets (AID 438;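 active = inhibition above 20% together with a positive visual image hit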;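 note: compound added about 3h40 before a 20 min TNFalpha stimulation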;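 for inhibition: signal is the nuclear over cytoplasmic p65 intensity ratio per well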); conditions: HUVEC TNFa-induced p65 nuclear translocation; cell count: measured here: nuclei count (cytotoxicity indicator), at 2.08 µM; inhibition: at 2 µM, stronger effect = higher value, 0% TNFa-plus-vehicle, 100% no-TNFa wells
[2] = reduction of polyQ htt aggregates in cells – imaging, exon1htt(103Q)mCFP cells, high-content imaging, primary screen (AID 483;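 active = visual image review flags a hit and inhibition of aggregation exceeds 20%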;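 note: compound exposure lasted 3 days before fixation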;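 for nuclei count: percent of the per-plate median nuclei count of sample wells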); conditions: exon1htt(103Q)mCFP cell line, aggregate imaging, at 2 µM; inhibition of aggregation: stronger effect = higher value; nuclei count: measured here: cell count, toxicity
[3] = endothelial E-selectin expression blockers – imaging, HUVEC, immunofluorescence, MLSMR starter and 10KST1 sets, primary screen (AID 487); conditions: HUVEC TNFalpha-induced E-selectin immunofluorescence imaging, at 2 µM; inhibition: stronger effect = higher value; nuclei count: measured here: cell number, toxicity;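 for inhibition: signal is fraction of cell area covered by stained E-selectin grains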;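 for nuclei count: 100% = median nuclei count of all wells on the same plate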
[4] = molecular target: Voltage-gated potassium channel subunit beta-2 (Rattus norvegicus) (UniProt P62483); experiment: inhibitors of rat Kvbeta2 reductase activity – biochemical, NADPH fluorescence, primary screen (AID 622;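 active = fluorescence slope higher than the sample average by over 3 SD, cut at about -0.22 in these data, passing the limit was not always enough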;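 note: slope of raw intensity against log time taken from 70 to 1610 s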); conditions: recombinant KvBeta, 4-cyanobenzaldehyde reduction, at 10 µM, stronger effect = higher value
[5] = molecular target: Voltage-gated potassium channel subunit beta-2 (Rattus norvegicus) (UniProt P62483); experiment: enhancers of rat Kvbeta2 NADPH turnover – biochemical, NADPH fluorescence, primary screen (AID 623;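 active = NADPH fluorescence slope more negative than the mean of all samples by about 3 SD, 99.7% confidence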;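 note: fluorescence intensity change per second fitted from 20 to 320 s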); conditions: Recombinant KvBeta, NADPH fluorescence decrease slope, 10 min; at 10 µM; stronger effect = lower value
[6] = molecular target: Alpha-2C adrenergic receptor (Homo sapiens) (UniProt P18825); experiment: compounds altering alpha2C-coupled GIRK flux – cell-based, HEK293 alpha2C/GIRK1/2, thallium flux, primary screen (AID 624;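 active = fluorescence slope after compound addition differing from the mean of all screened samples at 99.7% confidence, in either direction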;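 note: slope of fluorescence ratio to pre-addition baseline per second over 15 to 24 s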); conditions: thallium flux BTC fluorescence, at 10 µM, actives lie on both sides
[7] = blockers of RIG-like receptor reporter activation – cell-based, Sendai virus stimulus, luciferase, 10K MLSCN set, TLR/RLR signaling modifier project, primary screen (AID 602276;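 active = inhibition at or above 50% at 10 µM; inactive = inhibition below 50%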;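 note: firefly luciferase from ISG56 promoter only with Renilla not read in this screen; 0% = Sendai virus plus DMSO and 100% = medium plus DMSO without virus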); conditions: HEK293 RL24 IRF3 luciferase reporter, at 10 µM, stronger effect = higher value
[8] = TLR3 IRF3 reporter activation blockers – cell-based, poly I:C stimulus, luciferase, 10K MLSCN set, primary screen (AID 602277;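 active = inhibition of the reporter signal at or above 50%; inactive = inhibition below 50%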); conditions: HEK293-TLR3 RL24 IRF3 luciferase reporter, at 10 µM, stronger effect = higher value

Sequence of Voltage-gated potassium channel subunit beta-2 (Rattus norvegicus) (P62483 whole entry, looked up): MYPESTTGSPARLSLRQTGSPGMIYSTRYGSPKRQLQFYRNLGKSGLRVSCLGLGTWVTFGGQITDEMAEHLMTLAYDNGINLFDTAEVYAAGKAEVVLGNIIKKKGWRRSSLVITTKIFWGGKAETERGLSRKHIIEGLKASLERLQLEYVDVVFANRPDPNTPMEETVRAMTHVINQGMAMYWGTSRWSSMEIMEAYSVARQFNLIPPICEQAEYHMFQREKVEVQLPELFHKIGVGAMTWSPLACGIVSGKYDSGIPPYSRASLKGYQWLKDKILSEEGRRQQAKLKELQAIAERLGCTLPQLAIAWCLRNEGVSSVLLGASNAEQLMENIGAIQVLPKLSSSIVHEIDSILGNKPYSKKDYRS
Sequence of Alpha-2C adrenergic receptor (Homo sapiens) (P18825 whole entry, looked up): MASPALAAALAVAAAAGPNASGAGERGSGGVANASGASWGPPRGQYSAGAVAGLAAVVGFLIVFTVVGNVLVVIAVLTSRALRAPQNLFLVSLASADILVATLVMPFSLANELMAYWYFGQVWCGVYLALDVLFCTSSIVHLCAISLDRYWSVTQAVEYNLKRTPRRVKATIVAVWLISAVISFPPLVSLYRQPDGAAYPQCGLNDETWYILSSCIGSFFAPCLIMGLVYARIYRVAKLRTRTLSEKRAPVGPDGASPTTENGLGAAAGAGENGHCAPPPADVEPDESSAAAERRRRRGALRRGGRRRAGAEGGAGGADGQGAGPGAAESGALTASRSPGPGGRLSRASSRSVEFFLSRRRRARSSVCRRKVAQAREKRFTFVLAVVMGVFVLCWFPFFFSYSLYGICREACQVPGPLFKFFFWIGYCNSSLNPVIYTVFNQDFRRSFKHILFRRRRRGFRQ

Row | Structure (SMILES) | cell count [1] | inhibition [1] | inhibition of aggregation [2] | nuclei count [2] | inhibition [3] | nuclei count [3] | fluorescence slope [4] | NADPH fluorescence slope [5] | slope [6] | inhibition [7] | inhibition [8]
1 | N#CC1=C(N)S[C@H](C(=O)C23CC4CC(CC(C4)C2)C3)[C@H]1c1ccncc1 | 297 | 2.4% (inactive) | -16.4% (inactive) | 105% | -10.8% (inactive) | 111% | -0.482 (inactive) | -1.6e-05 (inactive) | 0.0041 (inactive) | 11.9% (inactive) | 23.4% (inactive)
2 | CC1(C)CC(=O)C2=C(C1)OC(N)=C(C#N)C2C1CC=CCC1 (centres undefined) | 569 | 2.4% (inactive) | 1.3% (inactive) | 119% | -52% (inactive) | 89.2% | -0.556 (inactive) | -1.7e-05 (inactive) | 0.00554 (inactive) | 16% (inactive) | 22.1% (inactive)
3 | O=C(Cn1nnc(-c2ccc(CN3CCOCC3)cc2)n1)NC1CCCCC1 | 447 | 0.3% (inactive) | 7.3% (inactive) | 108% | -20.9% (inactive) | 118% | -0.584 (inactive) | -4.1e-05 (inactive) | 0.0043 (inactive) | 14% (inactive) | 9.43% (inactive)
4 | O=C(Nc1ccc2c(c1)OCO2)c1cc2ncc(Br)cn2n1 | 588 | 6.6% (inactive) | -4.4% (inactive) | 107% | -73.8% (inactive) | 104% | -0.624 (inactive) | 1.6e-05 (inactive) | 0.00236 (inactive) | 5.44% (inactive) | 11.5% (inactive)
5 | O=C1NC(=O)C(CC(=O)N(Cc2ccco2)C2(C(=O)NC3CCCC3)CCCCC2)N1 (centres undefined) | 670 | -7.4% (inactive) | 28.8% (active) | 106% | -67.8% (inactive) | 127% | -0.534 (inactive) | -3.9e-05 (inactive) | 0.00746 (inactive) | -0.4% (inactive) | 18.4% (inactive)
6 | COC(=O)c1sc(N)c(C(=O)OC)c1CSc1nc2sc3c(c2c(=O)n1C)CCC3 | 428 | 14.1% (inactive) | -20% (inactive) | 104% | 2.9% (inactive) | 111% | -0.524 (inactive) | -6.8e-06 (inactive) | 0.00788 (inactive) | -6.85% (inactive) | 15% (inactive)
7 | COc1ccc(-c2cc(C(F)(F)F)n3ncc(C(=O)NCC4CCCO4)c3n2)cc1 (centres undefined) | 669 | 6.7% (inactive) | -1% (inactive) | 67.5% | 57.7% (inactive) | 95.2% | -0.00373 (active) | 2e-06 (inactive) | 0.00552 (inactive) | 13.6% (inactive) | 25.3% (inactive)
8 | O=C(Cn1nc(Cc2cccnc2)c2ccccc2c1=O)NCC1CCCO1 (centres undefined) | 461 | 6.1% (inactive) | 12.1% (inactive) | 69.2% | -96.1% (inactive) | 115% | -0.553 (inactive) | -2.6e-06 (inactive) | 0.00713 (inactive) | 11.5% (inactive) | 29.9% (inactive)
9 | Cc1ccc(C(=O)CSc2n[nH]c(-c3ccco3)n2)cc1C | 397 | 0.7% (inactive) | -8.3% (inactive) | 113% | 11.3% (inactive) | 106% | -0.479 (inactive) | 1.8e-05 (inactive) | 0.00302 (inactive) | 0.966% (inactive) | 10.8% (inactive)
10 | Cc1nnc(SCc2cn3ccsc3n2)n(N)c1=O | 858 | -10.7% (inactive) | -21% (inactive) | 105% | -50.6% (inactive) | 121% | -0.641 (inactive) | 1.9e-05 (inactive) | 0.00624 (inactive) | 17.8% (inactive) | 31.6% (inactive)
11 | CCN(CC)C1CCCCC1NS(=O)(=O)c1ccc(Cl)cc1 (centres undefined) | 528 | -9.2% (inactive) | 14.4% (inactive) | 96.8% | -17.6% (inactive) | 82.7% | -0.538 (inactive) | -1.7e-06 (inactive) | 0.00692 (inactive) | 45.1% (inactive) | 28% (inactive)
12 | Cc1cccc(C2CC(c3ccc(Br)cc3)Nc3nc(N)nn32)c1 (centres undefined) | 683 | -15.7% (inactive) | -3% (inactive) | 95.1% | -5.8% (inactive) | 105% | -0.443 (inactive) | -5.3e-05 (inactive) | 0.00633 (inactive) | 20.8% (inactive) | 25.1% (inactive)
13 | CCOC(=O)N1CCN(c2cc(=O)n(-c3ccccc3Cl)c(=O)[nH]2)CC1 | 553 | -7.4% (inactive) | 12.5% (inactive) | 84.2% | 15% (inactive) | 90.2% | -0.581 (inactive) | -4.3e-05 (inactive) | 0.00703 (inactive) | -11.4% (inactive) | 11.8% (inactive)
14 | O=C(C1CCCO1)N1CCN(Cc2nc3ccccc3c(=O)[nH]2)CC1 (centres undefined) | 583 | 6.8% (inactive) | 14% (inactive) | 125% | -6.3% (inactive) | 104% | -0.421 (inactive) | 2.2e-05 (inactive) | 0.00673 (inactive) | 0.729% (inactive) | 31% (inactive)
15 | COc1ccc2[nH]c(=O)c(CNC3CCCCC3)cc2c1 | 673 | 6.3% (inactive) | 3.5% (inactive) | 112% | -17.6% (inactive) | 90.1% | -0.452 (inactive) | -3.4e-05 (inactive) | 0.00407 (inactive) | 6.87% (inactive) | 29% (inactive)
16 | COc1ccc(C(=O)N2CCSC2=S)cc1OC | 677 | -19.3% (inactive) | -13.4% (inactive) | 97.5% | 55.8% (inactive) | 82.9% | -0.457 (inactive) | -2.6e-05 (inactive) | 0.00338 (inactive) | 4.55% (inactive) | 15% (inactive)
17 | COc1cccc(C2C3=C(N=C4SCC(=O)N42)c2ccccc2CC3)c1OC (centres undefined) | 680 | 1.6% (inactive) | -10.8% (inactive) | 107% | -15.3% (inactive) | 98.5% | -0.442 (inactive) | 4.1e-05 (inactive) | 0.00306 (inactive) | -0.493% (inactive) | 29.3% (inactive)
18 | Cc1c(C(=O)OCC(C)C)[nH]c2c1C(=O)CC(c1ccco1)C2 (centres undefined) | 464 | 8.4% (inactive) | -226% (inactive) | 4% | -91.9% (inactive) | 96.5% | -0.492 (inactive) | -3.2e-07 (inactive) | 0.00635 (inactive) | 75.6% (active) | 76.5% (active)
19 | COc1cccc(C2CC(c3ccc(F)cc3)Nc3nc(N)nn32)c1 (centres undefined) | 605 | -6.5% (inactive) | 1.4% (inactive) | 105% | -6.1% (inactive) | 117% | -0.501 (inactive) | 2.1e-05 (inactive) | 0.00747 (inactive) | -17.7% (inactive) | 16.2% (inactive)

— PubChem BioAssay
